Experimental data taken from the supplement of paper PMC10849652.
Targets with a hit are over-represented here; the source holds about 8,800 in all. About 0.5% of all pairs of compound and target were hits.

Experiments:
Assay in all cases: log2 fold change, soluble protein after heating vs DMSO (PISA); higher = thermal stabilisation; K562 lysate, 10 uM; active = over 0.2 and 3.5 SD of the protein, either way, in both replicates (recomputed)
[1] = compound: C#Cc1cccc(Nc2ncnc3cc(OCCOC)c(OCCOC)cc23)c1 [erlotinib]
Procedure, shortened: (§1)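 Following dounce homogenisation of K562 pellets in PBS pH 7.4 with 1 mM MgCl2, crude extract at 1 mg/mL protein was incubated for 30 min with 10 μM compound. Aliquots were then heated for 3 min over 48°C-58°C and pooled, NP-40 was added to 0.5% at 4°C, and soluble protein was recovered as the supernatant at 21,000xg for 90 min. Channel-sum-equalised TMTpro 16plex LC-MS/MS quantified this protein. Each value, from duplicates, is a log-two fold change in thermal stability relative to solvent controls.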

[2] = compound: C/C(=N\NC(=O)C1=CC(=CC=C1)S(=O)(=O)N2CCOCC2)/C3=C(C=CC(=C3)Cl)O
Procedure, shortened: as §1

[3] = compound: C1=CC(=CC=C1C2=NC3=C(N2)C=C(C=C3)C(=O)N)OC4=CC=C(C=C4)Cl
Procedure, shortened: as §1

[4] = compound: C1=CC2=C(C=CC(=C2)/C=C\3/C(=O)NC(=NCC4=CC=CS4)S3)N=C1
Procedure, shortened: as §1

[5] = compound: C1=CC=C(C=C1)C2=NC(=C(N2)C3=CC=NC=C3)C4=CC(=C(C=C4)Cl)O
Procedure, shortened: as §1

[6] = compound: C1=CC=C2C(=C1)C3=NNC4=CC=CC(=C43)C2=O
Procedure, shortened: as §1

[7] = compound: C1CCN(C1)C(=O)NC2=CC=CC(=C2)NC3=NC=C(C(=N3)NCCC4=CN=CN4)Br
Procedure, shortened: as §1

[8] = compound: C1CN(CCC1(CC2=CC=C(C=C2)Cl)N)C3=NC=NC4=C3C=CN4
Procedure, shortened: as §1

[9] = compound: C1COCCN1CCN2C3=CC=CC=C3N=C2NC(=O)C4=CC(=CC=C4)[N+](=O)[O-] [IRAK-1-4 Inhibitor I]
Procedure, shortened: as §1

[10] = compound: CC(=O)c1cnc2ccc(-c3cc(Cl)c(O)c(Cl)c3)nc2c1N[C@H]1CC[C@H](CN(C)C)CC1
Procedure, shortened: as §1

[11] = compound: CC(C)(C)Cn1c(N)nc2ccc(-c3[nH]c(C(C)(C)C)nc3-c3ccc(F)cc3)nc21 [ralimetinib]
Procedure, shortened: as §1

[12] = compound: CC(C)(O)CC(=O)NCCn1ccc2ncnc(Nc3ccc(Oc4cccc(C(F)(F)F)c4)c(Cl)c3)c21
Procedure, shortened: as §1

[13] = compound: CC(C)C1=C2N=C(C=C(N2N=C1)NCC3=CC=CC=C3)NCCCCCCN
Procedure, shortened: as §1

[14] = compound: CC1=C(C2=C(C=C1)C(=O)C3=CC=CC=C3N2CCCN)C
Procedure, shortened: as §1

[15] = compound: CC1=C(C=C(C=C1)NC(=O)C2=CC(=CC=C2)C(C)(C)C#N)NC3=CC4=C(C=C3)N=CN(C4=O)C
Procedure, shortened: as §1

[16] = compound: CC1=C(C=C(C=C1)NC(=O)C2=CC(=CC=C2)N(C)C)NC(=O)C3=CC=C(C=C3)O
Procedure, shortened: as §1

[17] = compound: CC1=CC=C(C=C1)SC2=C3C=C(SC3=CN=C2)C(=O)N
Procedure, shortened: as §1

[18] = compound: C1=CC2=NC=CN=C2C=C1/C=C/3\C(=O)NC(=O)S3
Procedure, shortened: as §1

[19] = compound: C=CC(=O)N1CCC[C@@H](n2nc(-c3ccc(Oc4ccccc4)cc3)c3c(N)ncnc32)C1 [ibrutinib]
Procedure, shortened: as §1

[20] = compound: CC1=C(C(CC(=O)N1)C2=CC=C(C=C2)C(F)(F)F)C(=O)NC3=C(C=C4C(=C3)C=NN4)F
Procedure, shortened: as §1

Measured: log2 fold change

CACUL1 (UniProt Q86Y37)
inactive: [1] 0.232 | [2] -0.048 | [3] 0.087 | [4] 0.044 | [5] 0.027 | [6] 0.045 | [7] 0.042 | [8] 0.023 | [9] 0.016 | [10] 0.164 | [11] -0.023 | [12] 0.073 | [13] 0.027 | [14] -0.165 | [15] -0.126 | [16] 0.115 | [17] -0.09

CEP152 (UniProt O94986)
UniProt O94986, sequence (O94986 whole entry, looked up): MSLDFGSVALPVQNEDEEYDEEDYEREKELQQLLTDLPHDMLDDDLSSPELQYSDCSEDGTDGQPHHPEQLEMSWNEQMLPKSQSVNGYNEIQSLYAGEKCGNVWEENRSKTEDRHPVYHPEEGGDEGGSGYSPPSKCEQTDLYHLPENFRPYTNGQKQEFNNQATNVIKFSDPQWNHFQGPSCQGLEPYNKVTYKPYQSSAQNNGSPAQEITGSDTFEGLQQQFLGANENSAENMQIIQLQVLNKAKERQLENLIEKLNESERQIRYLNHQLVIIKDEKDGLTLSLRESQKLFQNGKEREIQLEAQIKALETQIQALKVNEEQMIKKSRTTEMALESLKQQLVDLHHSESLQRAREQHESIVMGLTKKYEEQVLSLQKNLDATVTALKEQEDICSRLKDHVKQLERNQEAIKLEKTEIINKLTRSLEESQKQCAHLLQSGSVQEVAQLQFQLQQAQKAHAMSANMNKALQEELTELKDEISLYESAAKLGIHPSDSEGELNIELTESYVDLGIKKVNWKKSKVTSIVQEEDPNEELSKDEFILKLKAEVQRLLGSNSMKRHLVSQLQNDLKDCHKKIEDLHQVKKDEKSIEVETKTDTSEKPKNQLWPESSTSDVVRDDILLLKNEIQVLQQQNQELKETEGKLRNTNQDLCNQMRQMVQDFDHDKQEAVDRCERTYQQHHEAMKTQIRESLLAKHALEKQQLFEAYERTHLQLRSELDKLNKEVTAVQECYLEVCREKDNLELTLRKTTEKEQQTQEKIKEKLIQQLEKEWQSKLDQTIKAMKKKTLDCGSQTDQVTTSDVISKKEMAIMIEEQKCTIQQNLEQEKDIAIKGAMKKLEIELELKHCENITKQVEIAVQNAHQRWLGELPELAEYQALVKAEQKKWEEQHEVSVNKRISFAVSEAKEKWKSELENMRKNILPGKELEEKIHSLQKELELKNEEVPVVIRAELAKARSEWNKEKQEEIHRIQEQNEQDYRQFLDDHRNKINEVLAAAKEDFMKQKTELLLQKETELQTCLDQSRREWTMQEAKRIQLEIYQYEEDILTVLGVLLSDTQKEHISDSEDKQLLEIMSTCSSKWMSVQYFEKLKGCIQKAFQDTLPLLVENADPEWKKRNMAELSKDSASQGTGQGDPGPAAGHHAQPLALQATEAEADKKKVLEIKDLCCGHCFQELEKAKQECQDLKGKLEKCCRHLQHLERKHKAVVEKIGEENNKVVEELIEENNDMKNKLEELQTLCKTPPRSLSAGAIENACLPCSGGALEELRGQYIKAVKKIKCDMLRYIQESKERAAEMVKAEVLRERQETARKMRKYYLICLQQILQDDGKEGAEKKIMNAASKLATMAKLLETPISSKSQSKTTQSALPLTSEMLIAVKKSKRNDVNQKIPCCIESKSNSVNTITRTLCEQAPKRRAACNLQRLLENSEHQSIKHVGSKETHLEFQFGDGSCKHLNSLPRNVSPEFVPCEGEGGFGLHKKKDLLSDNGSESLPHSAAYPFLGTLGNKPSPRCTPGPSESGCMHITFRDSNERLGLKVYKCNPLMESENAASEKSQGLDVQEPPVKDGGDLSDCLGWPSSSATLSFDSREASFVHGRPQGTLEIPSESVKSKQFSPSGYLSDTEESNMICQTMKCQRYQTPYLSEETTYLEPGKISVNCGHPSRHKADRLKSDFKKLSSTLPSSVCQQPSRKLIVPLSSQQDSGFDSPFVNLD
inactive: [1] -0.011 | [2] -0.043 | [3] 0.142 | [4] -0.1 | [18] 0.139 | [5] 0.099 | [6] 0.123 | [7] -0.07 | [8] 0.073 | [9] 0.086 | [19] -0.077 | [11] 0.144 | [12] -0.092 | [13] -0.062 | [20] -0.04 | [14] -0.071 | [15] 0.095 | [16] -0.067

C1orf131 isoform 5 (UniProt Q8NDD1)
inactive: [1] -0.006 | [2] -0.094 | [3] 0.051 | [4] -0.058 | [5] -0.013 | [6] -0.001 | [7] -0.062 | [8] -0.011 | [9] 0.067 | [10] 0.041 | [11] 0.06 | [12] -0.056 | [13] 0.028 | [20] -0.016 | [14] -0.071 | [15] 0.08 | [16] 0.025 | [17] -0.043

CDK17 isoform 2 (UniProt Q00537)
inactive: [1] -0.156 | [2] -0.007 | [3] 0.173 | [4] 0.099 | [18] -0.114 | [5] 0.005 | [6] 0.046 | [7] 0.124 | [8] 0.068 | [9] 0.055 | [19] -0.029 | [11] -0.019 | [12] -0.003 | [13] -0.037 | [20] -0.162 | [14] -0.08 | [15] 0.029 | [16] 0.057

AUH (UniProt Q13825)
inactive: [1] 0.003 | [2] -0.031 | [3] 0.083 | [4] -0.042 | [18] 0.111 | [5] 0.027 | [6] -0.035 | [7] 0.026 | [8] -0.045 | [9] -0.008 | [19] 0.024 | [10] 0.103 | [11] -0.161 | [12] -0.003 | [13] 0.011 | [14] -0.304 | [15] 0.015 | [16] -0.132 | [17] -0.058

BRD3 (UniProt Q15059)
inactive: [1] -0.005 | [2] 0.084 | [3] -0.065 | [4] 0.004 | [18] -0.033 | [6] -0.013 | [7] -0.001 | [8] 0.036 | [19] -0.011 | [10] 0.04 | [13] 0.095 | [20] -0.054 | [14] -0.033 | [15] 0.059 | [17] -0.074

C3orf33 (UniProt Q6P1S2)
inactive: [1] 0.195 | [2] -0.205 | [3] 0.209 | [4] -0.124 | [18] 0.068 | [5] 0.032 | [6] 0.123 | [9] -0.281 | [19] -0.045 | [10] -0.084 | [11] 0.17 | [12] 0.012 | [13] -0.001 | [20] 0.046 | [14] -0.031 | [15] 0.117 | [16] -0.205 | [17] 0.008

ATF7IP2 (UniProt Q5U623)
UniProt Q5U623, sequence (Q5U623 whole entry, looked up): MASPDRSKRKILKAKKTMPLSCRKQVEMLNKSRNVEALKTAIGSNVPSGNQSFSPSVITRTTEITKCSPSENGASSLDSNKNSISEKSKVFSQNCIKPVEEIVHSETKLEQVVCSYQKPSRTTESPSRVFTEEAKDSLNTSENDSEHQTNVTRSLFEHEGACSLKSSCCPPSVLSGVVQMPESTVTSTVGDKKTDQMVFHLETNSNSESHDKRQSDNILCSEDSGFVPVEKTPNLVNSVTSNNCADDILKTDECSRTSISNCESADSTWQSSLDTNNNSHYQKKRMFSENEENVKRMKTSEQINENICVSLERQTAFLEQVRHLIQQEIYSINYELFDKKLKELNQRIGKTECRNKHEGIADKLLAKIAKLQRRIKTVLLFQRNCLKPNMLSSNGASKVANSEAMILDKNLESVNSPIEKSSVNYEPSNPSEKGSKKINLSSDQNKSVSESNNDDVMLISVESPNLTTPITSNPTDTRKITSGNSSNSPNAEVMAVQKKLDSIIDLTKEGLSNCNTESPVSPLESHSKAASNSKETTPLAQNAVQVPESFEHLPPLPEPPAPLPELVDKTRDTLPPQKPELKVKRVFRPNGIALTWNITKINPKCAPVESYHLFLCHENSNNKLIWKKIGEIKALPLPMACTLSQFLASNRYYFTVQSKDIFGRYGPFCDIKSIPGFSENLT
inactive: [1] 0.012 | [2] -0.034 | [3] 0.086 | [4] 0.026 | [18] -0.069 | [5] -0.027 | [6] -0.132 | [9] 0.027 | [19] 0.054 | [10] -0.03 | [11] 0.045 | [12] -0.201 | [13] 0.058 | [20] -0.056 | [15] 0.097 | [16] -0.04 | [17] -0.088

BTK isoform 2 (UniProt Q06187)
UniProt Q06187, sequence (Q06187 whole entry, looked up): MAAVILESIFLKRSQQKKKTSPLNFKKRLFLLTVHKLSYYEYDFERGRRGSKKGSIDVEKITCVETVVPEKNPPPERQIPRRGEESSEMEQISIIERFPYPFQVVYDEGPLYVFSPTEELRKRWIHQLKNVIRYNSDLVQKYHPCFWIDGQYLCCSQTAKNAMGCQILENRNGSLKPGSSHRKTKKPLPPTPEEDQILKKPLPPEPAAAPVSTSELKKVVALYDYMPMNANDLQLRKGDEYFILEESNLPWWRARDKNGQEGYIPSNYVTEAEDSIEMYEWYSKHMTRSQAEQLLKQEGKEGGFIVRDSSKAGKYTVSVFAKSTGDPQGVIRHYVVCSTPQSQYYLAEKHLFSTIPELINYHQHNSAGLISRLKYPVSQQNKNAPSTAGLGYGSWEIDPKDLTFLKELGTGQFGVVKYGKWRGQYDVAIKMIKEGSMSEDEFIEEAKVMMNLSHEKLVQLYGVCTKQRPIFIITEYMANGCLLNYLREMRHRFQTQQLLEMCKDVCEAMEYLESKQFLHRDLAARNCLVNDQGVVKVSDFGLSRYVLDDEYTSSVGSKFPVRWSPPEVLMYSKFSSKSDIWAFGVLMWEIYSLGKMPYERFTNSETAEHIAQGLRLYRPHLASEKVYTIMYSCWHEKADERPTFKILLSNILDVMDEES
inactive: [1] 0.002 | [2] 0.017 | [3] -0.046 | [4] 0.031 | [18] 0.025 | [5] -0.005 | [6] -0.05 | [7] 0.077 | [8] -0.052 | [9] -0.017 | [10] 0.012 | [11] 0.014 | [12] 0.02 | [13] -0.01 | [20] 0.005 | [14] -0.032 | [15] 0.055 | [16] 0.042 | [17] -0.011

BTRC (UniProt Q9Y297)
inactive: [1] 0.002 | [2] 0.085 | [3] -0.078 | [4] 0.001 | [18] 0 | [5] -0.007 | [6] 0.029 | [7] -0.138 | [8] -0.028 | [9] 0.018 | [19] 0.026 | [10] 0.012 | [11] 0.068 | [12] -0.033 | [13] 0.045 | [20] 0.015 | [16] 0.075 | [17] -0.002

C2CD5 isoform 3 (UniProt Q86YS7)
inactive: [1] 0.021 | [2] -0.047 | [3] 0.017 | [4] -0.024 | [18] -0.048 | [5] -0.034 | [6] -0.046 | [7] -0.045 | [8] 0.024 | [9] 0.054 | [19] -0.005 | [10] -0.026 | [11] 0.016 | [12] -0.123 | [13] 0.019 | [20] -0.018 | [14] 0.023 | [15] 0.071 | [16] -0.004 | [17] -0.068

C8orf37 (UniProt Q96NL8)
UniProt Q96NL8, sequence (Q96NL8 whole entry, looked up): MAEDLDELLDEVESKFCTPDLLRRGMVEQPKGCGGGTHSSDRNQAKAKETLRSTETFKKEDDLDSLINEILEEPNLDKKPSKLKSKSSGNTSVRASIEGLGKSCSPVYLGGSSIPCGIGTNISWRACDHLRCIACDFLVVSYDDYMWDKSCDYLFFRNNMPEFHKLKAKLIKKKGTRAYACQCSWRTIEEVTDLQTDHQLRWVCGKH
inactive: [1] -0.006 | [2] -0.174 | [3] 0.029 | [4] -0.064 | [18] 0.005 | [5] 0.001 | [6] 0.037 | [7] -0.067 | [8] 0.007 | [9] -0.047 | [19] 0.214 | [10] -0.037 | [11] -0.004 | [12] 0.031 | [13] -0.038 | [14] -0.006 | [15] 0.089 | [16] 0.031 | [17] -0.089

CAMK2B (UniProt Q13554)
UniProt Q13554, sequence (Q13554 whole entry, looked up): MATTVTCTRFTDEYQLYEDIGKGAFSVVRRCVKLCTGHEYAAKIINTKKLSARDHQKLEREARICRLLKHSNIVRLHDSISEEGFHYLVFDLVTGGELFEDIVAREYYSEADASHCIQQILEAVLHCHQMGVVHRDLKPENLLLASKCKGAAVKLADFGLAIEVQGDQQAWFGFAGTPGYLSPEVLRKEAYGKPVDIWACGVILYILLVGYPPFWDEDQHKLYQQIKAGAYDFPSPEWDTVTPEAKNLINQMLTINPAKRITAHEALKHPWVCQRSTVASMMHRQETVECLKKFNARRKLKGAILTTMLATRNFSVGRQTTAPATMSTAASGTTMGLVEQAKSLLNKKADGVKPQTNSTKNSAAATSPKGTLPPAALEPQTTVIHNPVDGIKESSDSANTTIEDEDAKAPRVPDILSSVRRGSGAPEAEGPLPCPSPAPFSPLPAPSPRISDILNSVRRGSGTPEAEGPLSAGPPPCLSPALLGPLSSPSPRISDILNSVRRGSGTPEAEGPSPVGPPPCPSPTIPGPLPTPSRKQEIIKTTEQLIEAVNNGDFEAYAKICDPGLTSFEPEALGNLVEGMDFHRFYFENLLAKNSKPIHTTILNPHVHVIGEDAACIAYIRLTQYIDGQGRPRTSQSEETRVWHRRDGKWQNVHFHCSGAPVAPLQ
inactive: [1] 0.037 | [2] 0.086 | [3] -0.067 | [4] -0.039 | [18] -0.068 | [5] -0.069 | [7] 0.011 | [8] -0.034 | [9] 0.087 | [19] 0.092 | [10] 0.023 | [11] 0.028 | [12] 0.045 | [13] 0.075 | [20] -0.035 | [14] -0.018 | [15] -0.005 | [16] 0.046 | [17] -0.032

ATG10 (UniProt Q9H0Y0)
UniProt Q9H0Y0, sequence (Q9H0Y0 whole entry, looked up): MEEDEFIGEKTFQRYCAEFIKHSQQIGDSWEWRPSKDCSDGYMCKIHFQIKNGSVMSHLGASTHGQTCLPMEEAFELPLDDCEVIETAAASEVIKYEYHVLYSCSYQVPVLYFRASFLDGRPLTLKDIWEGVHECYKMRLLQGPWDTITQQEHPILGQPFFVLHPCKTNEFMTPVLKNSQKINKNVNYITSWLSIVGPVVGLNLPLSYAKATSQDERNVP
inactive: [1] 0.062 | [2] 0.043 | [3] -0.011 | [4] -0.012 | [18] -0.01 | [5] 0.035 | [6] 0.086 | [7] -0.004 | [8] -0.004 | [9] 0.022 | [19] 0.057 | [11] 0.001 | [12] -0.013 | [13] -0.062 | [20] -0.132 | [14] 0.063 | [15] 0.053 | [16] 0.012

BRAF (UniProt P15056)
UniProt P15056, sequence (P15056 whole entry, looked up): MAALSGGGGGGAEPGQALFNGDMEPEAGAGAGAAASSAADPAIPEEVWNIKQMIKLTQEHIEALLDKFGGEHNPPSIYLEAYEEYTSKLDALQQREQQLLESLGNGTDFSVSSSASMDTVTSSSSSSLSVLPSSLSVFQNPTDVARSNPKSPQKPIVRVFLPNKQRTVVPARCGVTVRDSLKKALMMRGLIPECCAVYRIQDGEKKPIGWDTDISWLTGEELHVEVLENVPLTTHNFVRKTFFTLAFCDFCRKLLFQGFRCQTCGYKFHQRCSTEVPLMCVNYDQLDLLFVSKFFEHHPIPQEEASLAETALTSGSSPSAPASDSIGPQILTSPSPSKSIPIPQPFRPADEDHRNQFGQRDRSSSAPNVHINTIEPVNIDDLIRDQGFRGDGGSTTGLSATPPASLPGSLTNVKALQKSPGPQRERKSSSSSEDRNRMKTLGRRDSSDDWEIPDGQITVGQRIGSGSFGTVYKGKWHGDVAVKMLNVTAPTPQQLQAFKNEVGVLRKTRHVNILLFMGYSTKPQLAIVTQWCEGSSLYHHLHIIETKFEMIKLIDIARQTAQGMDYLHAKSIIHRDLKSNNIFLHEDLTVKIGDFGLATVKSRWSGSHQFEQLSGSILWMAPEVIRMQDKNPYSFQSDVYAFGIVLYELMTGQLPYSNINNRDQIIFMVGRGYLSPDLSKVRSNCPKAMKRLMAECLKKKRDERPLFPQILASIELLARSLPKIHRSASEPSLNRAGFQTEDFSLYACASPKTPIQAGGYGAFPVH
inactive: [1] -0.05 | [2] -0.101 | [3] -0.04 | [4] 0.013 | [18] -0.008 | [6] 0 | [7] -0.007 | [8] 0.027 | [9] -0.005 | [19] 0.29 | [11] 0.008 | [13] 0.032 | [20] 0.004 | [14] -0.111 | [17] -0.021
active: [15] 0.65

C16orf70 (UniProt Q9BSU1)
active: [4] 0.271
inactive: [1] 0.023 | [2] 0.194 | [3] -0.06 | [18] 0.033 | [5] -0.128 | [6] -0.193 | [7] 0.016 | [8] 0.055 | [9] -0.021 | [19] -0.048 | [10] -0.011 | [11] 0.034 | [12] 0.031 | [13] -0.068 | [14] -0.043 | [15] 0 | [16] 0.058 | [17] -0.024

CDC16 (UniProt Q13042)
inactive: [1] -0.006 | [2] -0.067 | [3] -0.051 | [4] 0.031 | [18] -0.009 | [5] 0.006 | [6] 0.019 | [7] 0.027 | [8] -0.056 | [9] -0.004 | [19] 0.02 | [10] 0.019 | [11] 0.025 | [12] -0.022 | [13] 0.012 | [20] -0.006 | [14] 0.04 | [15] -0.029 | [16] -0.005 | [17] 0.025
